Test results from paper PMC7862700, “An all-to-all approach to the identification of sequence-specific readers for epigenetic DNA modifications on cytosine”.

Assays:
Experiment in all cases: DAPPL (digital affinity profiling via proximity ligation, sequencing); 10 mM Tris-HCl pH 7.5, 50 mM NaCl, 1 mM DTT, 4% glycerol, room temperature, 30 min; GST-TFs on glutathione beads, 16-mer random dsDNA library, 0.1% formaldehyde crosslink after washing; high values mean tight binding
Conditions in all cases: protein: recombinant; tags: N-terminal GST; dsDNA, one strand shown
FLI1 = target: T1, FLI1 (Homo sapiens, UniProt Q01543 1-452)
T1 sequence: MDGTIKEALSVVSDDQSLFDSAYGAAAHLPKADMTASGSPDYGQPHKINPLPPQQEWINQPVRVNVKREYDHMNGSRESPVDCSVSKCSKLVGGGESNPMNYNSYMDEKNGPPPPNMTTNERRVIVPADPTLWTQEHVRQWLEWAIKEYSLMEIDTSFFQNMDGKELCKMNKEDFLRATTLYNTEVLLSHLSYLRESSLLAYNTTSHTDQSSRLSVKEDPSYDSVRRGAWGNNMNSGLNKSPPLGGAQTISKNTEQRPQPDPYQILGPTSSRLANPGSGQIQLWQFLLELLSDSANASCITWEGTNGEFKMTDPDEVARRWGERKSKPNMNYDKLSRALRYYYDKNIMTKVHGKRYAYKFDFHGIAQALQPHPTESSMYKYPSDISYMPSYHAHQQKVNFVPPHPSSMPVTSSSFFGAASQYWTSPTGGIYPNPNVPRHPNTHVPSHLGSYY
Summary of the method: (§1)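 Beads coated with glutathione captured GST-fused human transcription factors that had been expressed in yeast, and the factors were then given DNA barcodes and pooled with a tag-only sample. The pools were incubated with 200 nmole of a random double-stranded 16-mer DNA library in Tris/NaCl/DTT/glycerol buffer for 30 min at room temperature, washed, crosslinked with 0.1% formaldehyde and proximity-ligated with BsaI/T4 ligase at 37 °C for 1 h. PCR amplification and Illumina NextSeq500 sequencing came last. Binding signal is each hexamer's read frequency for a factor divided by its frequency for the tag-only sample.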

ELK1 = target: T2, ELK1 (Homo sapiens, UniProt P19419 1-428)
T2 sequence: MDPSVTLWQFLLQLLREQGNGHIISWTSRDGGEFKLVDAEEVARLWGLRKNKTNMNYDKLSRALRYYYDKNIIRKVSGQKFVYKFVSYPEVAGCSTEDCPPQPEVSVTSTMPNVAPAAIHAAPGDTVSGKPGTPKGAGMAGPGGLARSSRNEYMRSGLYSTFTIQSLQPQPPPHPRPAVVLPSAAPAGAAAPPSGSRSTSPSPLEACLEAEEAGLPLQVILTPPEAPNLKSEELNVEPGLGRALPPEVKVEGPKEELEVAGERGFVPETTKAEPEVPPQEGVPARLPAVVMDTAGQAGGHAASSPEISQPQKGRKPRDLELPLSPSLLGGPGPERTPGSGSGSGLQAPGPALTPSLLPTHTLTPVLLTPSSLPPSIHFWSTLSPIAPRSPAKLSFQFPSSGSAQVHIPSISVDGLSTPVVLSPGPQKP
Summary of the method: as §1

GABPA = target: T3, GABPA (Homo sapiens, UniProt Q06546 1-454)
T3 sequence: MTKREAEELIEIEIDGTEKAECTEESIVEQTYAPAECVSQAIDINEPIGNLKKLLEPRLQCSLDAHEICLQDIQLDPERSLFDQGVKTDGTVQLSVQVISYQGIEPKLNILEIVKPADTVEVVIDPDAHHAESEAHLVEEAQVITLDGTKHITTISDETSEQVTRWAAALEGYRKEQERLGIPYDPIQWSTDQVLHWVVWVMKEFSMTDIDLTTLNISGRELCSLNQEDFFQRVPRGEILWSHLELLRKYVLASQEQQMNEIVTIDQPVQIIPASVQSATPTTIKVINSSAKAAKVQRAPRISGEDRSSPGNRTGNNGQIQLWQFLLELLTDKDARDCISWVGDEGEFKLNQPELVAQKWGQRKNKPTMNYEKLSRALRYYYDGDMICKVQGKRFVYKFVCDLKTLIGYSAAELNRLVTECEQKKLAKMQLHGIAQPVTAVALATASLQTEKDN
Summary of the method: as §1

ERG = target: T4, ERG (Homo sapiens, UniProt P11308 1-479)
T4 sequence: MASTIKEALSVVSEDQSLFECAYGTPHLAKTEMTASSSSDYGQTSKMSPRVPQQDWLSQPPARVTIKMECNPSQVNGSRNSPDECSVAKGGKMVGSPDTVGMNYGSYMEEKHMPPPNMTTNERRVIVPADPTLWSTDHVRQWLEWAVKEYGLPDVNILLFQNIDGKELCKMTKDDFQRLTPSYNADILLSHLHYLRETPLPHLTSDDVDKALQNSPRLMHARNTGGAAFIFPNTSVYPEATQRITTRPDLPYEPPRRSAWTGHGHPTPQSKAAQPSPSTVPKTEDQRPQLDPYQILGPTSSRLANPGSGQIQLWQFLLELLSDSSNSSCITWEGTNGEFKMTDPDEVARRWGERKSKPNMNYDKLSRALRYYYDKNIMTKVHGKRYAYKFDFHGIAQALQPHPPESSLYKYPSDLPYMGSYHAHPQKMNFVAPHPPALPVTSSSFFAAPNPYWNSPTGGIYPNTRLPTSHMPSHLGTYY
Summary of the method: as §1

ELF1 = ELF1 (Homo sapiens, UniProt P32519 1-619)
Summary of the method: as §1

EHF = target: T5, EHF (Homo sapiens, UniProt Q9NZC4 1-300)
T5 sequence: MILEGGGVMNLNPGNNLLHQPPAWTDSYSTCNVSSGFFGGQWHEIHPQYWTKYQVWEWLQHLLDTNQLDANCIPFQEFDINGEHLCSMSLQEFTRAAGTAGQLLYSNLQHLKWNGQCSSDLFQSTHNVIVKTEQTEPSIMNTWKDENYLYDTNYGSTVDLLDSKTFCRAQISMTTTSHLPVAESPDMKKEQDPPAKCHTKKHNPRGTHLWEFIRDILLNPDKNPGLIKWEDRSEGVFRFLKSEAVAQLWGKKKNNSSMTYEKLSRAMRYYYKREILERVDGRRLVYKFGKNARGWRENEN
Summary of the method: as §1

SPI1 = SPI1 (Homo sapiens, UniProt P17947 1-270)
Summary of the method: as §1

SPIB = SPIB (Homo sapiens, UniProt Q01892 1-262)
Summary of the method: as §1

ELK3 = target: T6, ELK3 (Homo sapiens, UniProt P41970 1-407)
T6 sequence: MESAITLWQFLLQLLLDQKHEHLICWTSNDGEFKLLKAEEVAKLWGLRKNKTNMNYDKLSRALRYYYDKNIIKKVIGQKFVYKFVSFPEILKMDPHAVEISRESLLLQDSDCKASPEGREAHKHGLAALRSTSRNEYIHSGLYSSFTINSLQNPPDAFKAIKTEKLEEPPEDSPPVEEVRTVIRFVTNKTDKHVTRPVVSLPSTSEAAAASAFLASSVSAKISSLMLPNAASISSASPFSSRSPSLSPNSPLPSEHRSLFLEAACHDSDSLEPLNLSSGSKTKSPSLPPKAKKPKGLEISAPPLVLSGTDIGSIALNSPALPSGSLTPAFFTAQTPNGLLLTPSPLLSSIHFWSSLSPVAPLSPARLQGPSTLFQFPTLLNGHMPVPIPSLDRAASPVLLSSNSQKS
Summary of the method: as §1

FEV = target: T7, FEV (Homo sapiens, UniProt Q99581 1-238)
T7 sequence: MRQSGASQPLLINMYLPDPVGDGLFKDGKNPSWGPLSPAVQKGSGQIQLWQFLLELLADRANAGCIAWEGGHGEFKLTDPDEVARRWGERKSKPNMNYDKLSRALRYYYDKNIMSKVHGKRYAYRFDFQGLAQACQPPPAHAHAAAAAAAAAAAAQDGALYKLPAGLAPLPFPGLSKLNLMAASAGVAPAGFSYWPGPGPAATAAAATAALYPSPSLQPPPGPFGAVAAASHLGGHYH
Summary of the method: as §1

ETV5 = ETV5 (Homo sapiens, UniProt P41161 1-510)
Summary of the method: as §1

SPIC = target: T8, SPIC (Homo sapiens, UniProt Q8N5J4 1-248)
T8 sequence: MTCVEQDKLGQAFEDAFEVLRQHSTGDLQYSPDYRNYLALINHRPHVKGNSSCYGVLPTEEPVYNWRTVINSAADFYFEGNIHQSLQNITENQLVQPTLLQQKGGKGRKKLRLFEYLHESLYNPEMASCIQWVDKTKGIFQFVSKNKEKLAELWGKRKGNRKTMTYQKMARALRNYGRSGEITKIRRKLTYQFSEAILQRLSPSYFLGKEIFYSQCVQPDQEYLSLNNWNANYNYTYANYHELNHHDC
Summary of the method: as §1

ELF4 = ELF4 (Homo sapiens, UniProt Q99607 1-663)
Summary of the method: as §1

ELK4 = target: T9, ELK4 (Homo sapiens, UniProt P28324-2 1-405)
T9 sequence: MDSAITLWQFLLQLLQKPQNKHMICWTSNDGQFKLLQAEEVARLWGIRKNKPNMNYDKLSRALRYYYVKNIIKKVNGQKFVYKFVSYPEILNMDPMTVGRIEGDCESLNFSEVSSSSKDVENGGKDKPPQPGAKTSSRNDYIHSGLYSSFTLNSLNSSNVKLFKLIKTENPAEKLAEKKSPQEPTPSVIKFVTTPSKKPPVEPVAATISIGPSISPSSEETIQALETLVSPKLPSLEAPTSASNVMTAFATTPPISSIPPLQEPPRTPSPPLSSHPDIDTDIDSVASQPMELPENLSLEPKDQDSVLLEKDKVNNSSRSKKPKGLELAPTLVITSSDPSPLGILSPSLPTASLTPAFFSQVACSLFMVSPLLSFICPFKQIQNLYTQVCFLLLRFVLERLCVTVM
Summary of the method: as §1

ETV2 = target: T10, ETV2 (Homo sapiens, UniProt O00321 1-342)
T10 sequence: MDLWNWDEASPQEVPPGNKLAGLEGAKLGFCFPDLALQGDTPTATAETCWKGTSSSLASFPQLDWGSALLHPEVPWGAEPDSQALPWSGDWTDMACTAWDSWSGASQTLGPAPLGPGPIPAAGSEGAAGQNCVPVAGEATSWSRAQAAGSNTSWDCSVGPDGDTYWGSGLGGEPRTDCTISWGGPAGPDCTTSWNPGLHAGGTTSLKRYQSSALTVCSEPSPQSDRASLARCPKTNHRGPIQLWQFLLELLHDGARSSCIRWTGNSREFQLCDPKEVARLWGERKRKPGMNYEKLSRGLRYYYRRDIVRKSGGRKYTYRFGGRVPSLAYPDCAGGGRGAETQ
Summary of the method: as §1

ELF3 = target: T11, ELF3 (Homo sapiens, UniProt P78545 1-371)
T11 sequence: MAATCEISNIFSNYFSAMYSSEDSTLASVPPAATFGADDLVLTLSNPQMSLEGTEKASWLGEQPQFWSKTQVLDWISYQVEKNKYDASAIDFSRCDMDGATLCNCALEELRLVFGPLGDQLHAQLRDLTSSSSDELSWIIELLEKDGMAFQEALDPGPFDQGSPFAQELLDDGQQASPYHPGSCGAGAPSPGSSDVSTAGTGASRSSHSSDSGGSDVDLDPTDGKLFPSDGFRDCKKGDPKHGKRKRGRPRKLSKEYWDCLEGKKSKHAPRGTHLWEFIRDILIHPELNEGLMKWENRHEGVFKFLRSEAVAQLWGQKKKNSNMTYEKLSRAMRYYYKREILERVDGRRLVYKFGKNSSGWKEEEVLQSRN
Summary of the method: as §1

ETV1 = ETV1 (Homo sapiens, UniProt P50549 1-477)
Summary of the method: as §1

Chain of SPIB (Q01892 whole entry): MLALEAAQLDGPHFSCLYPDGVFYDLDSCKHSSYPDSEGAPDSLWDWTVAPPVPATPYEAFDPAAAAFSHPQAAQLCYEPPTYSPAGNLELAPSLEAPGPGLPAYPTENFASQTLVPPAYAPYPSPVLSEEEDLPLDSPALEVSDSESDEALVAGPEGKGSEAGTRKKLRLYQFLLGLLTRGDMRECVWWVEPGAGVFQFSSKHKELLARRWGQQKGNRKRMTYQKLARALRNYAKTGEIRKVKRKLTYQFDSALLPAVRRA
Chain of ELF1 (P32519 whole entry): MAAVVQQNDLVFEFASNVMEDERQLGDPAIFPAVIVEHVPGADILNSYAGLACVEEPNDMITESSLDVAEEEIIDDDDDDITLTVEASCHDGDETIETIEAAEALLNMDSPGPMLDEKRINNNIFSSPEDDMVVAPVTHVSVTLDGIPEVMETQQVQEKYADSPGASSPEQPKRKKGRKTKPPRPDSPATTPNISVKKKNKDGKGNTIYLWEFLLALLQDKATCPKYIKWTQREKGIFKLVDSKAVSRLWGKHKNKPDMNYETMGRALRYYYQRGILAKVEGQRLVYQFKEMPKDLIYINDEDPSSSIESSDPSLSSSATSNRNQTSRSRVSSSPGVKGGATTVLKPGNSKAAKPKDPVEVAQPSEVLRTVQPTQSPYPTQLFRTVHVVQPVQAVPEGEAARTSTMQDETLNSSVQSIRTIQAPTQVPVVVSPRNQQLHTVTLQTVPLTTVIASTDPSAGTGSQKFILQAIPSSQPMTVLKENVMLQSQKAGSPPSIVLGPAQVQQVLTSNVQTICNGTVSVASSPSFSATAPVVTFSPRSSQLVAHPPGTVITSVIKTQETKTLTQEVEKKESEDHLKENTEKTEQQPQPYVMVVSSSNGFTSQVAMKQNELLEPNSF
Chain of ETV5 (P41161 whole entry): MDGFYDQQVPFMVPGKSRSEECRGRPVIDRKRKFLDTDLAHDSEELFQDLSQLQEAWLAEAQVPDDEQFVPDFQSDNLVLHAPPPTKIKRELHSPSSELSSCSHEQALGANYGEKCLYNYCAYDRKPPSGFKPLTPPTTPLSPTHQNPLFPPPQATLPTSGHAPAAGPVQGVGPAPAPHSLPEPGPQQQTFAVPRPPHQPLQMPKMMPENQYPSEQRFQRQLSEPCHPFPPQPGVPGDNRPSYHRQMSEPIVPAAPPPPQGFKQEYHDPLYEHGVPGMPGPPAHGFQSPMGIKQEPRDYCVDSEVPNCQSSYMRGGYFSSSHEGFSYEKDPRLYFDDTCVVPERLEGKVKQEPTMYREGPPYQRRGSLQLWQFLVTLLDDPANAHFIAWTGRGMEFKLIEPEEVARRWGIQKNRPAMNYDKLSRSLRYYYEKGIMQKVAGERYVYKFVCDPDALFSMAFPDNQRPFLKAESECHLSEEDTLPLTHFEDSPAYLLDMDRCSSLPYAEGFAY
Chain of ETV1 (P50549 whole entry): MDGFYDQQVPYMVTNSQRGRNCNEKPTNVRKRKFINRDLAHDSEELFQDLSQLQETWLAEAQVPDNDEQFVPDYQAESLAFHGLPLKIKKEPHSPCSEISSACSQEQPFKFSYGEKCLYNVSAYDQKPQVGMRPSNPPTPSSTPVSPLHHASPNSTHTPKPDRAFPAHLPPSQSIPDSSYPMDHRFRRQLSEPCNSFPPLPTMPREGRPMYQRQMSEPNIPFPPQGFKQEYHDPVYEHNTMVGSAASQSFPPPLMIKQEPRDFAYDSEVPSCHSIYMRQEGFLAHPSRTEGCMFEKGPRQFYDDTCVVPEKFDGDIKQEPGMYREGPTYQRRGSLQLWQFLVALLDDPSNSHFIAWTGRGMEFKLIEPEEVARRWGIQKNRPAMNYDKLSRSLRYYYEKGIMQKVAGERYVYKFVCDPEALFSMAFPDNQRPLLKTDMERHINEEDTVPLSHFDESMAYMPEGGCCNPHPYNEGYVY
Chain of ELF4 (Q99607 whole entry): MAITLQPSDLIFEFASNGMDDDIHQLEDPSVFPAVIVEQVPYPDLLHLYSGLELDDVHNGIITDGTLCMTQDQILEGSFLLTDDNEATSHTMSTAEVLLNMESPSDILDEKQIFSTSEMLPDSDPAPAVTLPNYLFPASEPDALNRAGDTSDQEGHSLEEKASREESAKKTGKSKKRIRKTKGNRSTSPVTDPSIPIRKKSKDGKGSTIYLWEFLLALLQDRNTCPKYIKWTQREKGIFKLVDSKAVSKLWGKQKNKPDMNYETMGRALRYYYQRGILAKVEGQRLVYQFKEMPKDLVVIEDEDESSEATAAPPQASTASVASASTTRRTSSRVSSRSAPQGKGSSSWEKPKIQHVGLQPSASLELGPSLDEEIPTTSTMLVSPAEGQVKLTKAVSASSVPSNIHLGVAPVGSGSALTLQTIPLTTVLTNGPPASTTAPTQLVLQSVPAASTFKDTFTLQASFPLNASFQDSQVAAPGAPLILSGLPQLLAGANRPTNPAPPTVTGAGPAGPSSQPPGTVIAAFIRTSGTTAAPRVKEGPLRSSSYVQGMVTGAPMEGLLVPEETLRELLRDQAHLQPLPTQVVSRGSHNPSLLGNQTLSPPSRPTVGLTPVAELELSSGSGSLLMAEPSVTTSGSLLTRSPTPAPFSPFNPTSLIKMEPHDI

Row | Sequence | binding signal (FLI1) | binding signal (ELK1) | binding signal (GABPA) | binding signal (ERG) | binding signal (ELF1) | binding signal (EHF) | binding signal (SPI1) | binding signal (SPIB) | binding signal (ELK3) | binding signal (FEV) | binding signal (ETV5) | binding signal (SPIC) | binding signal (ELF4) | binding signal (ELK4) | binding signal (ETV2) | binding signal (ELF3) | binding signal (ETV1)
1 | GCGACC | 1.09 fold enrichment (6-mer frequency, TF over GST control) | 1.11 fold enrichment (6-mer frequency, TF over GST control) | 1.09 fold enrichment (6-mer frequency, TF over GST control) | 1.17 fold enrichment (6-mer frequency, TF over GST control) | 1.15 fold enrichment (6-mer frequency, TF over GST control) | 1.2 fold enrichment (6-mer frequency, TF over GST control) | 1.07 fold enrichment (6-mer frequency, TF over GST control) | 1.08 fold enrichment (6-mer frequency, TF over GST control) | 1.02 fold enrichment (6-mer frequency, TF over GST control) | 1.19 fold enrichment (6-mer frequency, TF over GST control) | 1.09 fold enrichment (6-mer frequency, TF over GST control) | 1.2 fold enrichment (6-mer frequency, TF over GST control) | 1.25 fold enrichment (6-mer frequency, TF over GST control) | 1.03 fold enrichment (6-mer frequency, TF over GST control) | 1.26 fold enrichment (6-mer frequency, TF over GST control) | 1.08 fold enrichment (6-mer frequency, TF over GST control) | 1.06 fold enrichment (6-mer frequency, TF over GST control)
2 | GCTTGG | 1.19 fold enrichment (6-mer frequency, TF over GST control) | 1.15 fold enrichment (6-mer frequency, TF over GST control) | 1.12 fold enrichment (6-mer frequency, TF over GST control) | 1.09 fold enrichment (6-mer frequency, TF over GST control) | 1.08 fold enrichment (6-mer frequency, TF over GST control) | 1.05 fold enrichment (6-mer frequency, TF over GST control) | 1.04 fold enrichment (6-mer frequency, TF over GST control) | 1.16 fold enrichment (6-mer frequency, TF over GST control) | 1.15 fold enrichment (6-mer frequency, TF over GST control) | 1.03 fold enrichment (6-mer frequency, TF over GST control) | 1.02 fold enrichment (6-mer frequency, TF over GST control) | 1.03 fold enrichment (6-mer frequency, TF over GST control) | 1.07 fold enrichment (6-mer frequency, TF over GST control) | 1.11 fold enrichment (6-mer frequency, TF over GST control) | 1.07 fold enrichment (6-mer frequency, TF over GST control) | 1.14 fold enrichment (6-mer frequency, TF over GST control) | 1.22 fold enrichment (6-mer frequency, TF over GST control)
